hNpr1 antagonist = antagonists of human natriuretic peptide receptor Npr1; HEK293 hNpr1 GloSensor cGMP, ANP-stimulated luminescence; P16066; actives 1.6% (n = 76,000); Potency, µM (top dose mostly 46.3 µM), inactives show top-dose activity change, negative = inhibition, hits mostly inhibitors; also: % is scaled to controls: 0 for no effect and ±100 for the full control effect; nearly all actives have a fitted effect of over 60% in size
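HEK293 cells stably expressing human Npr1 and cGMP GloSensor pGS-40F, loaded 2 h with 2% GloSensor reagent, given compound 30 min at room temperature. Luminescence read before and 20 min after 0.1 nM hNppA.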
HEK cytotox = kills HEK 293 cells; HEK 293 viability, ATP luminescence (CellTiter-Glo), 48-72 h; Potency, µM (series often up to 115 µM), without a hit: at the top dose activity change, negative = cytotoxicity, most hits filed as inhibitors; actives 6.6% (n = 94,000); AID 1345083; active = well fitted curve in the direction sought with a large enough effect; inconclusive = small, poorly fitted or top-dose-only effect, or another doubt; inactive = no such curve, though single readings can be large; an effect the other way counts as inactive or inconclusive; also: % is scaled to controls: 0 for no effect and ±100 for the full control effect; nearly all actives have a fitted effect of over 60% in size
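HEK 293 cells at 250 cells/well were exposed to compounds by pintool transfer for 48 or 72 hr at 37 degree Celsius, 5% CO2. Viability was read as ATP-coupled luminescence with CellTiter-Glo after 10 min at room temperature.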
FLuc inh = inhibitors of firefly (Photinus pyralis) luciferase; P08659; Potency, µM (series often up to 115 µM), hits mostly inhibitors; actives 2.5% (n = 76,000); purified P. pyralis luciferase, luminescence, biochemical; active = well fitted curve in the direction sought with a large enough effect; inconclusive = small, poorly fitted or top-dose-only effect, or another doubt; inactive = no such curve, though single readings can be large; an effect the other way counts as inactive or inconclusive; also: % is scaled to controls: 0 for no effect and ±100 for the full control effect; nearly all actives have a fitted effect of over 65% in size
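FLuc 10nM, D-luciferin 10uM, ATP 10uM, Mg acetate 10mM, Tris acetate pH 7.5, Tween/BSA; cpd qHTS; enzyme added last; CCD luminescence.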
3T3 cytotox = cytotoxic compounds in NIH 3T3 cells. actives 4.3% (n = 94,000). NIH 3T3 viability, CellTiter-Glo ATP luminescence, 48-72 h. Potency, µM (highest dose often 96.7 µM), inactives show at the top dose activity change, negative = cytotoxicity, hits mostly inhibitors; active = well fitted curve in the direction sought with a large enough effect; inconclusive = small, poorly fitted or top-dose-only effect, or another doubt; inactive = no such curve, though single readings can be large; an effect the other way counts as inactive or inconclusive; also: % is scaled to controls: 0 for no effect and ±100 for the full control effect; nearly all actives have a fitted effect of over 55% in size
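ATP-dependent luminescence (CellTiter-Glo) served as the viability signal for NIH 3T3 cells treated with compound for 48 or 72 hr at 37 °C.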
NPR1 antag cnf = hNpr1 antagonism, confirmation assay. shares compounds with hNpr1 antagonist. HEK293 hNpr1 cGMP GloSensor luminescence, ANP-stimulated. Potency, µM (doses to about 57.6 µM), without a hit: at the highest dose activity change, negative = inhibition, usual class: inhibitors. actives 76% (n = 1,400); also: nearly all actives have a fitted effect of over 70% in size
Npr2 selectivity = selectivity test of Npr1 antagonists against human Npr2 | shares compounds with hNpr1 antagonist | HEK293 hNpr2 GloSensor cGMP luminescence, CNP-stimulated | Potency, µM (doses to about 57.6 µM), for inactives: at the highest dose activity change, negative = inhibition, most hits filed as inhibitors | actives 67% (n = 1,400); also: nearly all actives have a fitted effect of over 70% in size
Target sequence (P20594 whole entry, looked up): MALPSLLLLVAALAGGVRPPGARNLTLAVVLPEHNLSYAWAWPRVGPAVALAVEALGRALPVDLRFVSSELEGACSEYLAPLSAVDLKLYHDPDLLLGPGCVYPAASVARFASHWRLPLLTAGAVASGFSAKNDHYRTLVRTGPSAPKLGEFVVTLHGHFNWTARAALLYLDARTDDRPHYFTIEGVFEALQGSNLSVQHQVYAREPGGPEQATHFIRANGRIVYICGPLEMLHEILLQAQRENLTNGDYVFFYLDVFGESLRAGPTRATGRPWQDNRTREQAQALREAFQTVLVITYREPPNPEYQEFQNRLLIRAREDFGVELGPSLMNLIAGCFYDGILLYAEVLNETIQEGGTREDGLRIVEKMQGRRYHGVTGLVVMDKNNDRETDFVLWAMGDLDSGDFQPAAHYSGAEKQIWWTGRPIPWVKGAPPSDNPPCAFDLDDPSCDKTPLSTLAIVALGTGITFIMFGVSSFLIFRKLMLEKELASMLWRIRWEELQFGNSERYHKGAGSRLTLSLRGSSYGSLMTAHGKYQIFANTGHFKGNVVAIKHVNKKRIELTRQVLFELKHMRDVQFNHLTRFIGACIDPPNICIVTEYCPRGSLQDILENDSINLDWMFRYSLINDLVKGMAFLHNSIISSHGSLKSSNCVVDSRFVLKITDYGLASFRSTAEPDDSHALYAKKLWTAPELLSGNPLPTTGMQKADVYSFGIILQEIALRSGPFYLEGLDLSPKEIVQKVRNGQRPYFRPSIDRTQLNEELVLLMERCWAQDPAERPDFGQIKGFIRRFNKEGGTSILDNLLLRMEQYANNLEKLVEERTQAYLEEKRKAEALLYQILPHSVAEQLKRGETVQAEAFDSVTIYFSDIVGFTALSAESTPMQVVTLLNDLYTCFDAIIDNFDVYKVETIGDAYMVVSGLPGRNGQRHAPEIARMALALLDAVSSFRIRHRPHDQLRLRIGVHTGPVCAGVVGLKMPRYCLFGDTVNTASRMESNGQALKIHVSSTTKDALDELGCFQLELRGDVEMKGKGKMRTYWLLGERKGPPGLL
FLuc inh counter = inhibits firefly luciferase, false Npr1 antagonist flag; actives 0.7% (n = 1,400); purified FLuc enzyme, luminescence, Km substrate; Potency, µM (top dose mostly 57.6 µM), for inactives: top-dose activity change, negative = inhibition, actives largely listed as inhibitors; shares compounds with hNpr1 antagonist; AID 1347047; active = well fitted curve in the direction sought with a large enough effect; inconclusive = small, poorly fitted or top-dose-only effect, or another doubt; inactive = no such curve, though single readings can be large; an effect the other way counts as inactive or inconclusive; also: 0% is about no effect
GloSensor ctrl = reduces cGMP signal in GloSensor control cells. HEK293 GloSensor cGMP, SNP-stimulated, luminescence. shares compounds with hNpr1 antagonist. Potency, µM (top dose mostly 57.6 µM), without a hit: top-dose activity change, negative = inhibition, most hits filed as inhibitors. actives 69% (n = 1,400); also: % is scaled to controls: 0 for no effect and ±100 for the full control effect; nearly all actives have a fitted effect of over 70% in size
* marks the source's active call; other numbers are inactive results; i = inactive; ? = inconclusive; nt = not tested or not shown; [ ] = another dose, or the depositor's remark. A selection: hits, their analogues and other compounds. The true share with any hit is near 11%. Unless noted, calls follow the shape of the full dose curve. Potency is read from the fitted curve at half-maximal effect.

SMILES | hNpr1 antagonist | HEK cytotox | FLuc inh | 3T3 cytotox | NPR1 antag cnf | Npr2 selectivity | FLuc inh counter | GloSensor ctrl
CCOc1ccc(C(=O)N2CCN(c3cc(-c4ccc(Cl)cc4)[nH]n3)CC2)cc1 | 13µM* | ? | i | ? | 22µM* | 19µM* | -3% | 15µM*
COc1ccc(F)cc1-c1cccc(C(=O)NCC(=O)N2CCN(C(C)=O)CC2)c1 | nt | ? | nt | -19% | nt | nt | nt | nt
CC1=NS(=O)(=O)N(C)C=C1C(=O)OCc1nc(-c2cccc(C)c2)no1 | 11µM* | ? | i | ? | 15µM* | 14µM* | -1% | 14µM*
N#Cc1ccc(C(=O)N2CCN(c3cc(-c4ccc(Cl)cc4)[nH]n3)CC2)cc1 | 6.3µM* | ? | i | ? | 9.7µM* | 11µM* | 4% | 6.9µM*
CCn1cc(S(=O)(=O)N2CCC(Oc3ccccc3-c3nc(C)no3)C2)cn1 (centres undefined) | nt | 1% | nt | 0% | nt | nt | nt | nt
COc1ccc([S+](=O)([O-])N2CCC3(CC2)OCCN(CC2CC2)C3=O)cc1 | ? | ? | i | ? | 31µM* | ? | -1%[86.2 µM] | 31µM*
O=C(c1cccc(Br)c1)N1CCN(c2cc(-c3cccs3)[nH]n2)CC1 | -30% | ? | i | ? | ? | ? | -2% | -11%
CNC(=O)[C@H]1C[C@H](Oc2cccnc2)CN1S(=O)(=O)Cc1ccccc1F | -8% | 2% | i | -15% | nt | nt | nt | nt
Clc1ccc(C2CN(c3cc(C4CC4)ncn3)CCO2)cc1 (centres undefined) | 11µM* | 25µM* | i | ? | 19µM* | 22µM* | 0% | 17µM*
CNc1ncc(C(=O)N2CCCC(CCc3ccc(F)cc3)C2)cn1 (centres undefined) | 4% | ? | i | ? | nt | nt | nt | nt
COc1ccc(-c2ccccc2NC(=O)C2CCCN(Cc3ccc(O)c(OC)c3)C2)cc1 (centres undefined) | -1% | ? | i | ? | nt | nt | nt | nt
O=C(Nc1cc(F)cc(F)c1)N1CCC(CCNC(=O)C2(c3ccccc3)CC2)CC1 | -26% | 50µM* | i | 32µM* | -19% | -10% | 5% | 5%
C#CCNC(=O)c1cc(-c2ccccc2OC)c2nncn2n1 | nt | -17%[172 µM] | nt | -26%[138 µM] | nt | nt | nt | nt
CCc1ccc(C(=O)N2CCC(Cc3nc(-c4ccc(OC)cc4)no3)CC2)cc1 | 3.5µM* | ? | i | ? | 6.1µM* | 9.7µM* | -1% | 6.9µM*
COCc1ccc2c(c1)c(OC(C)(C)C(=O)NCCN1CCOCC1)nn2CCC(C)C | 0% | -3% | i | ? | nt | nt | nt | nt
CC(=O)N1CC2(Cc3ccccc31)CN(C(=O)C(C)(C)C)C2 | 0%[70.6 µM] | -24%[172 µM] | i | -19%[138 µM] | nt | nt | nt | nt
CC(C)c1noc(CC2CCN(C(=O)c3ccc(F)cc3)CC2)n1 | ? | ? | i | -34% | ? | ? | -1% | ?
COc1ccccc1C(=O)N1CCC2(CC1)C(=NC1CCCCC1)NC(=O)N2c1cc(F)cc(F)c1 | nt | i | nt | i | nt | nt | nt | nt
COc1ccc(C(=O)N2CCC3(CC2)CC(=O)Nc2ccccc2O3)cc1 | 13µM* | -26% | i | -17% | 22µM* | 22µM* | 0% | 22µM*
O=C1c2cc(N3CCOCC3)nc(-c3cccc(F)c3)c2CN1Cc1ccccc1 | ? | ? | i | ? | 28µM* | ? | -1%[86.2 µM] | ?
Cc1nc2c(c(-c3ccc(O)cc3)n1)CN(Cc1cccc3ccccc13)CC2 | -16% | ? | i | ? | -21% | -13%[86.2 µM] | -1%[86.2 µM] | i
CN(C)C(=O)N1CCCCC(NC2CCN(c3ccc4c(c3)CCC4)CC2)C1 (centres undefined) | 0% | ? | i | ? | nt | nt | nt | nt
Cc1ccccc1C(=O)N1CCc2nc(C3CC3)nc(-c3ccc(O)cc3)c2CC1 | 5% | 2% | i | -3% | nt | nt | nt | nt
Cc1noc2c(-c3cn[nH]c3)cc(-c3cccc(C(F)(F)F)c3)nc12 | ? | 35µM* | i | 25µM* | ? | -29%[86.2 µM] | -8%[86.2 µM] | -16%[86.2 µM]
CN(Cc1cccnc1)c1nc2c(c(=O)[nH]1)CCN(Cc1ccccc1F)CC2 | 2% | ? | i | ? | nt | nt | nt | nt
SMILES | hNpr1 antagonist | HEK cytotox | FLuc inh | 3T3 cytotox | NPR1 antag cnf | Npr2 selectivity | FLuc inh counter | GloSensor ctrl
CCc1nccn1CC(=O)NC(C)c1cnn(-c2ccccc2C)c1C (centres undefined) | 11µM* | ? | i | ? | ? | ? | -2% | ?
Cc1noc(C)c1CN1CCC2(CC1)COCCN2C(=O)OCc1ccccc1 | -2%[70.6 µM] | ? | i | -12%[138 µM] | nt | nt | nt | nt
COc1ccc(NC(=O)Cn2c(N(C)Cc3ccccc3)nc(C)cc2=O)cc1OC | 4.5µM* | ? | i | ? | 6.9µM* | 11µM* | 2% | 7.7µM*
COC(=O)CNC(=O)C1=NOC2CN(C(=O)NC(C)C)CC12 (centres undefined) | nt | 1% | nt | i | nt | nt | nt | nt
CC1Oc2ccc(NC(=O)c3ccc(F)cc3)cc2CN(Cc2ccc3c(c2)OCO3)C1=O (centres undefined) | ? | ? | i | ? | 24µM* | ? | 1% | 31µM*
CC(C)CCN1CCC(N2CCN(S(=O)(=O)c3ccc4c(c3)CCCC4)CC2)C1=O (centres undefined) | ? | ? | i | ? | -30% | -24% | 5% | -8%
COc1ccc(CN2CCc3nc(C(=O)NCc4cccc(F)c4)oc3CC2)cc1OC | -12% | ? | i | ? | nt | nt | nt | nt
COc1ccc(CCCN2C(=O)O[C@@H]3CN(c4cc(OC)ncn4)C[C@@H]32)cc1 | 13µM* | ? | i | ? | 24µM* | 22µM* | -1% | 22µM*
Cc1ccc(OCC(=O)N2CCCC(c3nn(C)c(=O)n3C(C)C)C2)cc1 (centres undefined) | 14µM* | ? | i | -28% | 24µM* | ? | 2% | 24µM*
CCn1cc(CNC(=O)c2ccc(OC3CCN(S(=O)(=O)N(C)C)CC3)cc2)cn1 | 13µM* | ? | i | -29% | 19µM* | 19µM* | -3% | 11µM*
COc1ccc(-c2noc(CC3CCN(C(=O)Cc4ccccc4Cl)CC3)n2)cc1 | 10µM* | ? | i | ? | 17µM* | 22µM* | 1% | 19µM*
